Screening data: PubChem BioAssay, National Center for Advancing Translational Sciences (NCATS)
An excerpt weighted towards active compounds, which were near 7.9% of everything screened.
MARV entry inh: blocks Marburg virus binding to or entry into cells. Marburg virus pseudotyped entry inhibition, cell reporter. Potency, µM (highest dose often 37.8 µM), inactives show top-dose activity change, negative = inhibition, actives largely listed as inhibitors. hit rate 1.8% among 300,000. AID 540276; calls by dose curve; tested in HEK293 cells; further: potency means the concentration at half of the fitted maximal effect
HCV inh: HCV inhibition | Huh7.5.1 HCVcc-Cre infection, luciferase reporter, 44 h | Potency, µM (doses to about 41.8 µM), for inactives: at the top dose activity change, negative = inhibition, actives largely listed as inhibitors | hit rate 3.4% among 340,000 | AID 651820; active means well fitted inhibition curve with a large enough effect; inconclusive means small, poorly fitted or top-dose-only effect, or another doubt; inactive means no such curve, though single readings can be large or run the other way; further: potency means the concentration at half of the fitted maximal effect
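Luciferase read-out (15 sec integration) after a 15 min room-temperature substrate step quantifies HCVcc-Cre infection. Cells, 1,000 per well, had compound added 4 h post-plating, then virus at ~0.5 moi, and were cultured 44 h.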
FMDV inh: foot and mouth disease virus antiviral activity. FMDV antiviral cell-based qHTS. hit rate 1.2% among 410,000. AID 1159524. Potency, µM (series often up to 57.9 µM), for the others: top-dose activity change, negative = inhibition, usual class: inhibitors; calls by dose curve; tested in HEK293T cells; further: read-out not given here; potency means the concentration at half of the fitted maximal effect; nearly all actives have a fitted effect of over 45% in size
Lassa entry inh: inhibitors of Lassa virus binding or cell entry | Lassa virus pseudotype entry inhibition, cell reporter | Potency, µM (series often up to 37.9 µM), for inactives: at the highest dose activity change, negative = inhibition, actives largely listed as inhibitors | hit rate 1.2% among 300,000 | AID 540256; calls by dose curve; tested in HEK293 cells; further: potency means the concentration at half of the fitted maximal effect; nearly all actives have a fitted effect of over 50% in size
HCMV inh: human cytomegalovirus inhibition; hit rate 4.5% among 410,000; HFF cells, HCMV-luciferase reporter, 72 h; active compounds read low; activity change, negative = inhibition, % at 57.5 µM; in the data active means activity change below about -60%; inconclusive means no clear call, values can overlap the other calls; inactive means above about -39%
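Steps: HFFs plated, 16 h 37C; compounds added; HCMV-luciferase added to MOI 1 PFU/cell; 72 h 37C; OneGlo reagent, 5 min room temperature; luminescence read, normalized to controls.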
* hit, by the source's call; u = inconclusive; x = no result shown; + = active, no number; [ ] = remark or other dose. On the % scale 0 is the no-effect control and ±100 the full control effect.

SMILES | MARV entry inh | HCV inh | FMDV inh | Lassa entry inh | HCMV inh
CN(C)C(CNC(=O)CSc1nc2sc3c(c2c(=O)n1C)CCCC3)c1ccccc1 (configuration not stated) | x | u | u | x | -27
Cc1ccc(C(=O)NCc2ccccc2)cc1NC(=O)c1nsc2ccccc12 | x | x | 32% | -16%[46.1 µM] | 48
Cc1cc(C(=O)NCC(=O)OCC(=O)NCC2CCCO2)ccc1[N+](=O)[O-] (configuration not stated) | x | 0% | -14% | x | -17
COc1cccc(C(=O)/C=C/Nc2cc(C)ccc2O)c1 | u | 2.2µM* | 20% | -14% | -79*
Cc1ccc(-c2noc(CSc3nnc(Cc4ccccc4)n3-c3ccc(Cl)cc3)n2)cc1 | u | u | -22% | 1.6µM* | -12
CCS(=O)(=O)N1CCN=C1SCc1cccc(F)c1 | x | 30% | -23% | x | -60*
C#CCCCO/N=C1\C[C@@H](O)[C@@H](O)[C@@H]2[C@@H]3C(=O)N(Cc4ccccc4)C(=O)[C@@H]3CC[C@H]12 | 11%[14.2 µM] | x | x | x | x
CCCCn1c(N)c(N(CC(C)C)C(=O)c2cccc(S(=O)(=O)N(CC)c3ccccc3)c2)c(=O)[nH]c1=O | -21% | -22% | -1% | -14% | 14
Cc1ccc(-c2csc(N3CCC[C@@H]3C(=O)NCCn3c([C@H](C)N)nc4ccccc43)n2)cc1 | x | x | x | x | 0
CC(=O)Nc1cc(-c2ccc(N3CCN(C)CC3)cc2)cn2c(-c3ccc(S(C)(=O)=O)cc3)cnc12 | x | x | -7% | x | -5
CCOc1ccc(C(=O)N/N=C/c2ccc(-c3ccc(S(=O)(=O)Nc4ncccn4)cc3)o2)cc1 | 10% | u | 14% | -10% | 2
COc1ccc(NC(=O)c2cc(-c3ccccc3O)n[nH]2)cc1Cl | u | -25% | 7% | -2%[46.1 µM] | -2
Cc1ccsc1/C=N/NC(=O)c1ccc2c(c1)OCCO2 | 3.2µM* | -16% | -15% | u | 37
Cc1nc(-c2cccc(NC(=O)c3ccc(-n4nccc4C)cc3)c2)cs1 | -72% | 10µM* | 22µM* | u | 0
CC(=O)c1c(C)[nH]c(C(=O)OCc2ccccc2)c1C | u | u | 4% | u | 0
CCCOc1ccc(C(O)(CCC)CCN2CCCCC2)cc1 (configuration not stated) | -29% | 8.9µM* | 0% | u | -17
CC(=O)NCCc1nc2ccccc2n1CCCCOc1ccc(Cl)cc1 | u | x | u | u | -27
CCc1nc(N2CCN(C(=O)c3ccccc3)CC2)c(C#N)c2c1COC(C)(C)C2 | u | u | u | u | -62*
OCCN1CCN(Cc2ccc3c(c2)CN(Cc2ccc4ccccc4c2)CCO3)CC1 | x | x | 8% | x | x
COCCNC(=O)CN1C(=O)COc2ccc(S(=O)(=O)N3CC(C)CC(C)C3)cc21 (configuration not stated) | x | -8% | -19% | x | 5
C=CCOc1ccc(CNc2ccc3[nH]c(=O)[nH]c3c2)cc1OC | 17%[46.1 µM] | -14% | -4% | u | 11
CCc1ccc(-c2csc(NC(=O)C3CC(=O)N(c4ccc5c(c4)OCCO5)C3)n2)cc1 (configuration not stated) | u | 11µM* | u | u | -84*
CC[n+]1c(C)cc2c(sc3ccccc32)c1C | x | u | -10% | x | -101*
C=CC[n+]1c(-c2ccccc2)csc1NC(C)(C)C | u | 5% | -17% | 1%[46.1 µM] | -9
COc1ccc(-c2cc(C(=O)NNC(=O)c3csc(N4CCOCC4)n3)c3ccccc3n2)cc1 | u | u | -17% | 0%[46.1 µM] | -28
SMILES | MARV entry inh | HCV inh | FMDV inh | Lassa entry inh | HCMV inh
O=C(CNc1cc(S(=O)(=O)N2CCOCC2)ccc1N1CCOCC1)Nc1cccc(C(F)(F)F)c1 | 13%[46.1 µM] | 8% | -10% | u | 1
Cc1cccn2cc(-c3cccc(NS(=O)(=O)c4ccc(Cl)c(Cl)c4)c3)nc12 | 16%[46.1 µM] | x | 35% | -6%[46.1 µM] | -91*
Cc1cc(C)cc(OCC(=O)OCc2nnc(-c3ccccc3)o2)c1 | x | 10% | 6% | x | -9
COc1ccc(C(=O)N/N=C/c2ccc(N(C)c3ccccc3)cc2)cc1 | x | 7.1µM* | 32µM* | x | -37
COc1cccc(OCC(Cn2c(C)nc3ccccc32)OC(C)=O)c1 (configuration not stated) | u | u | -23% | u | -70*
CCN(CC)C(=O)c1cccc(-c2csc(C(C)(O)c3cccc(F)c3)n2)c1 (configuration not stated) | x | x | 25µM* | x | u
CNCCCOc1ccc2c(c1)CCC2 | u | -14% | -19% | -1%[46.1 µM] | -3
CCCN1C(C)C(C(=O)OCC)=CN(Cc2cccc(I)c2)S1(=O)=O (configuration not stated) | x | u | 4µM* | x | x
c1ccc(Nc2ncnc3sccc23)cc1 | 16%[46.1 µM] | -16% | -9% | -8%[46.1 µM] | -61*
Cc1nc2cc(NC(=O)Nc3ccc(Br)cc3)ccc2o1 | u | u | 9% | u | u
COc1ccccc1-c1nc(NCCN2CCOCC2)c2ccccc2n1 | x | x | 4% | x | x
O=C(Nc1cc(F)ccc1F)N1CCC(CN2CCOCC2)CC1 | x | x | -11% | u | 36
Cc1cc(NC(=O)CCC(=O)NNC(=O)c2ccc(C(C)(C)C)cc2)no1 | u | -7% | 24% | 3% | -75*
CCCC(=O)N1CCN(c2nc3ccccc3s2)CC1 | x | u | 2% | x | u
O=C(CCCN1C(=O)S/C(=C\C=C\c2ccccc2)C1=O)Nc1ccc(O)cc1 | u | 13µM* | -3% | u | -37
CC(C)CCn1c(-c2nonc2N)nc2ccccc21 | u | 11µM* | -1% | -23% | u
O=C(NCCc1ccccc1)C(c1cccs1)N(C(=O)CCl)c1ccc(Cl)cc1 (configuration not stated) | u | u | 35µM* | 18µM* | -100*
COc1ccc(NC(=O)C(=O)NCC2CCCN2S(=O)(=O)c2cccs2)cc1 (configuration not stated) | u | u | -18% | u | -20
COc1ccc(CC(=O)N2CCc3cc(OC)c(OC)cc3C2COc2ccc(OC)cc2)cc1 (configuration not stated) | x | x | 0% | u | 19
O=C1[C@@H]2[C@@H]3C[C@@H]([C@H]4ON=C(c5ccc(Cl)cc5)[C@@H]34)[C@@H]2C(=O)N1c1ccc2c(c1)OCO2 | u | 6% | 0% | -13% | -11
Cc1ccsc1C(=O)NNC(=O)c1cccc(S(=O)(=O)N2CCCC2)c1 | 7% | 5% | -2% | 19% | +
CC(=O)Oc1ccc(/C=C/c2nc3ccccc3c(=O)o2)cc1 | u | 31% | -12% | u | -29
C#CCCCON=C1C[C@@H](O)[C@H](O)[C@H]2[C@@H]3C(=O)N(c4ccc(F)cc4F)C(=O)[C@@H]3CC[C@@H]12 | -8%[14.2 µM] | x | x | x | x
Cc1ccccc1NC(=O)N[C@H]1CC[C@@]23CCCN2C(=O)CCC[C@H]3C1Cc1ccccc1 (some centres not stated) | x | x | x | x | 10
Cc1cc(C)nc(N(C#N)Cc2ccc(Cl)cc2)n1 | 2%[46.1 µM] | 5% | 7% | 1% | -62*
O=C(Nc1ncccc1O)c1cc2ccccc2o1 | u | 2% | u | 1.3µM* | -1
CCN(CC(=O)Nc1ccccc1SC)Cc1nc2ccccc2c(=O)[nH]1 | -2%[46.1 µM] | 11µM* | -24% | 1% | 19
